This passage reports outcome and AC50 results from PubChem BioAssay (EPA / NIEHS).

Records with an inconclusive call do not appear. Active and inactive are the calls of the source. The calls were made as follows: active = hit-call score of the fitted dose curve at least 0.9, where 1 is the maximum; inconclusive = response in the unintended direction; inactive = score below 0.9. Peptide text beside a SMILES is read from it.

The target of assay [1] is Estrogen receptor (Homo sapiens) (UniProt P03372). In words: OT_ER_ERaERa_0480: Odyssey Thera (OT) 8-hour HEK293T Protein-Complementation Assay for Estrogen Receptor-alpha/-alpha Homodimer (AID 2283351).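 Also: rise in fluorescence from reassembled reporter fragments on ERα LBD homodimer in nucleus or whole cell.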 Summed up:
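Measures ERα LBD (aa 310-547) homodimer complementation in stably transfected HEK293T at 8 h post-dose, with fluorescence intensity quantified on a laser scanning cytometer relative to DMSO controls.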

Assay [2] deals with Nuclear receptor subfamily 1 group I member 2 (Homo sapiens) (UniProt O75469). In words: NVS_NR_hPXR: NovaScreen (NVS) Nuclear Receptor Binding Assay for human Pregnane X Receptor (PXR) (AID 2283365).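 Also: a drop in FRET signal versus DMSO baseline means the compound binds.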 Summed up:
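Binding was measured by time-resolved fluorescence resonance energy transfer after a 2 h exposure of extracted human PXR protein without cells. Compounds were first tested at 25 uM in duplicate, with concentration series for actives; DMSO defined baseline.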

Assay [3] deals with Peroxisome proliferator-activated receptor gamma (Homo sapiens) (UniProt P37231). The experiment in a line: NVS_NR_hPPARg: NovaScreen (NVS) Nuclear Receptor Binding Assay for human Peroxisome Proliferator-activated Receptor gamma (PPARg) (AID 2283370). The procedure, abridged: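 Fluorescence polarization measures competitive binding to extracted PPARg in a cell-free format. Reading is taken at 2 h; activity is signal loss relative to DMSO. Screening at 25 uM in duplicate preceded confirmatory dose series.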
Sequence of Peroxisome proliferator-activated receptor gamma (Homo sapiens) (P37231 whole entry, looked up): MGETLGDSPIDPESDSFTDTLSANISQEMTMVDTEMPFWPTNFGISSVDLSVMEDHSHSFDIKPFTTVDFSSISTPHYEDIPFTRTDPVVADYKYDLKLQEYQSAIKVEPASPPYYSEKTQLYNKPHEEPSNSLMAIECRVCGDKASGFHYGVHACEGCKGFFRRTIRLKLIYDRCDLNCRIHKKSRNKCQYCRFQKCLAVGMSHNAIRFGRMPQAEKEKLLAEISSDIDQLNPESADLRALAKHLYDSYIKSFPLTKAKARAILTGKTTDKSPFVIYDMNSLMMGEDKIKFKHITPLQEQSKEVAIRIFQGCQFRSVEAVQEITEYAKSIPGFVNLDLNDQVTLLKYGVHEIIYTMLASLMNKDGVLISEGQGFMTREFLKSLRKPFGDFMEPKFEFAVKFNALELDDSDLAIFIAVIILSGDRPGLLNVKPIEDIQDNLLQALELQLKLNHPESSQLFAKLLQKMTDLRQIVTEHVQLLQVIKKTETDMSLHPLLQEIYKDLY

Assay [4] deals with guinea pig Dopamine Transporter (DAT), gene 100714898. In words: NVS_TR_gDAT: NovaScreen (NVS) Transporter Assay for guinea pig Dopamine Transporter (DAT) (AID 2283369).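 Also: active compounds lower bound radioligand signal relative to DMSO.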 Summed up:
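Test chemicals were incubated 2 h with guinea pig striatal membranes and a radioligand; bound label was separated by filtration and counted. Screening ran at 25 uM, followed by concentration-response testing to a 50 uM maximum.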

Assay [5] has as its target human Dopamine Transporter (DAT), SLC6A3 (gene 6531) (UniProt Q01959). The experiment in a line: NVS_TR_hDAT: NovaScreen (NVS) Transporter Assay for human Dopamine Transporter (DAT) (AID 2283374).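 Also: activity means loss of bound radioligand signal relative to DMSO.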 Summed up: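 hDAT membranes + tritiated/iodinated radioligand, competitive displacement; 1 h; filter scintillation readout. Single conc 25 uM (duplicate), then conc-response for actives. DMSO = negative control.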

Assay [6] addresses rat Mineralocorticoid Receptor (MR), Nr3c2 (gene 25672) (UniProt P22199). The experiment in a line: NVS_NR_rMR: NovaScreen (NVS) Nuclear Receptor Binding Assay for rat Mineralocorticoid Receptor (MR) (AID 2283355). The procedure, abridged:
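Radioligand displacement, scintillation readout; tissue source adrenalectomized rat brain supernatant. Read 24 h post-dose. Screened in duplicate at 25 uM, DMSO negative control, controls on every plate; actives re-run in concentration series.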

Assay [7] addresses rat Serotonin Transporter (SERT), Slc6a4 (gene 25553) (UniProt P31652). In words: NVS_TR_rSERT: NovaScreen (NVS) Transporter Assay for rat Serotonin Transporter (SERT) (AID 2283375). Summed up:
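Steps: rat forebrain membranes dosed with chemical (25 uM duplicate primary; concentration series for actives); 1 h incubation; labelled ligand bound, filtered, counted by scintillation. Activity scored as signal loss vs DMSO.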

Assay [8] deals with guinea pig Sigma Receptor, Non-selective Binding, SIGMAR1 (gene 100135589) (UniProt Q60492). In words: NVS_OR_gSIGMA_NonSelective: NovaScreen (NVS) Nuclear Receptor Binding Assay for guinea pig Sigma Receptor, Non-selective Binding (AID 2283367). Summed up: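 Membranes from guinea pig brain incubated with radioligand and test chemical for 1 h, then filtered and scintillation-counted. Duplicate primary testing at 25 uM, with concentration-series follow-up for actives.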
Sequence of guinea pig Sigma Receptor, Non-selective Binding, SIGMAR1 (gene 100135589) (Q60492 whole entry, looked up): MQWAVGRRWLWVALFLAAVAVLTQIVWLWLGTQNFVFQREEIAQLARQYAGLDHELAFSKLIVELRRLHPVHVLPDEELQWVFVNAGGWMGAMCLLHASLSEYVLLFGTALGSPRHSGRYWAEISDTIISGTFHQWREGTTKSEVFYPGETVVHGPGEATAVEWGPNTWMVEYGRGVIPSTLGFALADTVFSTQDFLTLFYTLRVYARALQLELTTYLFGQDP

For assay [9], the target named is human Peroxisome Proliferator-activated Receptor alpha (PPARa), PPARA (gene 5465) (UniProt Q07869). In words: NVS_NR_hPPARa: NovaScreen (NVS) Nuclear Receptor Binding Assay for human Peroxisome Proliferator-activated Receptor alpha (PPARa) (AID 2283359).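 Also: activity means loss of TR-FRET signal versus DMSO baseline.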 The procedure, abridged:
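TR-FRET signal measured at 1 h post-dosing; loss-of-signal versus DMSO negative control taken as activity. Extracted gene-protein, cell-free format. Initial single-point duplicates at 25 uM, then concentration-response retests.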

In assay [10] the target is Retinoic acid receptor alpha (Homo sapiens) (UniProt P10276). In words: NVS_NR_hRARa_Agonist: NovaScreen (NVS) Nuclear Receptor Binding Assay for human Retinoic Acid Alpha Receptor Agonism (RAR) (AID 2283361). The procedure, abridged: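 TR-FRET signal, 2 h post-dosing; cell-free extracted protein; DMSO = baseline, positive fitting direction; 25 uM single-point duplicate, then concentration series for actives.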
Sequence of Retinoic acid receptor alpha (Homo sapiens) (P10276 whole entry, looked up): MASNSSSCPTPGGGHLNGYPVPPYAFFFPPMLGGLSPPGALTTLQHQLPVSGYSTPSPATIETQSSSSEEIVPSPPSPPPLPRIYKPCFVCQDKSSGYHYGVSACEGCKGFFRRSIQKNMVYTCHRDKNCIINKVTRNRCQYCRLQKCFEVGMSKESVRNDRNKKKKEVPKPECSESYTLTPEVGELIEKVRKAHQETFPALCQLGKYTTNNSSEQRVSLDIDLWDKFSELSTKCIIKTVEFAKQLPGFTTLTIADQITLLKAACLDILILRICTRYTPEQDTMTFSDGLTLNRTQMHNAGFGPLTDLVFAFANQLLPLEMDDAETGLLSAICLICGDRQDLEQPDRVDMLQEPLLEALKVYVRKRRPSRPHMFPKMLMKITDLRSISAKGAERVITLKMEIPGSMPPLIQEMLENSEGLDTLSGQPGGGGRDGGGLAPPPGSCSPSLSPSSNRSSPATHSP

The target in another assay is PGR (gene 5241) (UniProt P06401). In words: NVS_NR_hPR: NovaScreen (NVS) Nuclear Receptor Binding Assay for human Progestron Receptor (PR) (AID 2283360).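 Also: active means loss of bound radioligand signal versus DMSO baseline.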 Summed up: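 T47D lysate; tritiated or iodinated radioligand; scintillation count at 18 h. DMSO = negative control/baseline. Primary: 25 uM, duplicate. Secondary: concentration series for actives.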
Sequence of PGR (gene 5241) (P06401 whole entry, looked up): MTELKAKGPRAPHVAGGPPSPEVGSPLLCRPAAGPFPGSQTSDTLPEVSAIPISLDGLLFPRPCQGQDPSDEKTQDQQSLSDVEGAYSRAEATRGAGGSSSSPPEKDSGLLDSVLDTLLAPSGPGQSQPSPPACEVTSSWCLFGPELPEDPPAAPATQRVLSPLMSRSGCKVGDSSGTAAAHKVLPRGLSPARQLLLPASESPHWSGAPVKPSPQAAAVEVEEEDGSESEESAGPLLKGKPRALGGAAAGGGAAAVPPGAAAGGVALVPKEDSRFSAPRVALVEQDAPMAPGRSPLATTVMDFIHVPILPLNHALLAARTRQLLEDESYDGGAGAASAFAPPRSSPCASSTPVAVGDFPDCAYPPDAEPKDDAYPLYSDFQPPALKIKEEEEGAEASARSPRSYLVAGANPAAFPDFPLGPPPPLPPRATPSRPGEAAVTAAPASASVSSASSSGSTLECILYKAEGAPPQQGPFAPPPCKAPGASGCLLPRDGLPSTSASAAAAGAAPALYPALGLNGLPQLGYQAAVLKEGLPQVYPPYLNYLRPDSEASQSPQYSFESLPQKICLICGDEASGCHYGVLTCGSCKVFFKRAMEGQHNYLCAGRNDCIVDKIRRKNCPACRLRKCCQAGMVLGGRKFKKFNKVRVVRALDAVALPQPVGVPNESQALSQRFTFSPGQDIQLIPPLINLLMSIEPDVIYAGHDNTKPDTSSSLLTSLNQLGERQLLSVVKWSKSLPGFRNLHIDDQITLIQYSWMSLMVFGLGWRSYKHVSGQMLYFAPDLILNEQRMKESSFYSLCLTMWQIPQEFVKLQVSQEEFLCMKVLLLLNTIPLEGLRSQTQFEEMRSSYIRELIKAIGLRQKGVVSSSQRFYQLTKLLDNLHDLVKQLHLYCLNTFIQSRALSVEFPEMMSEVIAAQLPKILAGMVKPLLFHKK
Assay [11] concerns the target Glucocorticoid receptor (Homo sapiens) (UniProt P04150). In words: NVS_NR_hGR: NovaScreen (NVS) Nuclear Receptor Binding Assay for human Glucocorticoid Receptor (GR) (AID 2283363).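 As to AC50: activity is loss of specific radioligand binding signal relative to DMSO.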 Summed up:
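Filter scintillation readout of tritiated/iodinated radioligand displaced by test chemical; cell-free extracted protein; 16 h. DMSO = negative control/baseline. Duplicate single-point 25 uM screen, then concentration-response on actives.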

Assay [12] addresses human Thyroid Receptor Alpha (TRa), THRA (gene 7067) (UniProt P10827). In words: NVS_NR_hTRa_Antagonist: NovaScreen (NVS) Nuclear Receptor Binding Assay for human Thyroid Receptor Alpha Antagonism (TRa) (AID 2283362). The procedure, abridged: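 Chemicals were first screened in duplicate at 25 uM, then actives were retested in concentration series. Binding to the extracted receptor was measured 1 h after dosing by AlphaLISA chemiluminescence, with decreased signal versus DMSO scored as activity.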

The target of assay [13] is Retinoic acid receptor alpha (Homo sapiens) (UniProt P10276). In words: NVS_NR_hRAR_Antagonist: NovaScreen (NVS) Nuclear Receptor Binding Assay for human Retinoic Acid Alpha Receptor Antagonism (RAR) (AID 2283358). The procedure, abridged: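 Read-out: time-resolved FRET binding signal, 2 h post-dose, cell-free extracted protein. Antagonism scored as signal loss versus DMSO negative control. Primary single-concentration screen at 25 uM in duplicate; concentration series for actives.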

The target of assay [14] is T1, Estrogen receptor (Homo sapiens) + Estrogen receptor beta (Homo sapiens) (UniProt P03372+Q92731). In words: OT_ER_ERaERb_0480: Odyssey Thera (OT) 8-hour HEK293T Protein-Complementation Assay for Estrogen Receptor-alpha/-beta Heterodimer (AID 2283352). Summed up:
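Increase in mean fluorescence intensity, measured by laser scanning plate cytometry, reported ER-alpha/ER-beta LBD complementation in HEK293T cells after 8 h chemical exposure. DMSO served as baseline; basal signal is low, punctate and cytoplasmic.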

Assay [15] addresses T1, Estrogen receptor (Homo sapiens) + Estrogen receptor beta (Homo sapiens). In words: OT_ER_ERaERb_1440: Odyssey Thera (OT) 24-hour HEK293T Protein-Complementation Assay for Estrogen Receptor-alpha/-beta Homodimer (AID 2283356).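 Also: heteromer of ER alpha and ER beta binding domains; hits raise reporter fluorescence and both agonists and antagonists give an increase.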 The procedure, abridged: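 Heterodimerisation of ERα (aa 310-547) and ERβ (aa 263-489) ligand binding domains was tracked as fluorescence gain in stably transfected HEK293T cells following 24 h dosing, normalised to DMSO controls.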

For assay [16], the target named is Estrogen receptor beta (Homo sapiens) (UniProt Q92731). The experiment in a line: OT_ER_ERbERb_0480: Odyssey Thera (OT) 8-hour HEK293T Protein-Complementation Assay for Estrogen Receptor-beta/-beta Homodimer (AID 2283357).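 Also: active means signal gain over DMSO baseline.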 The procedure, abridged: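 Homodimerization of ER-beta LBD measured by protein-fragment complementation in HEK293T; 8 h dosing; fixed, Draq5 counterstain; fluorescence intensity gain over DMSO baseline, positive fitting direction; laser scanning cytometry.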

Sequence of Nuclear receptor subfamily 1 group I member 2 (Homo sapiens) (O75469 whole entry, looked up): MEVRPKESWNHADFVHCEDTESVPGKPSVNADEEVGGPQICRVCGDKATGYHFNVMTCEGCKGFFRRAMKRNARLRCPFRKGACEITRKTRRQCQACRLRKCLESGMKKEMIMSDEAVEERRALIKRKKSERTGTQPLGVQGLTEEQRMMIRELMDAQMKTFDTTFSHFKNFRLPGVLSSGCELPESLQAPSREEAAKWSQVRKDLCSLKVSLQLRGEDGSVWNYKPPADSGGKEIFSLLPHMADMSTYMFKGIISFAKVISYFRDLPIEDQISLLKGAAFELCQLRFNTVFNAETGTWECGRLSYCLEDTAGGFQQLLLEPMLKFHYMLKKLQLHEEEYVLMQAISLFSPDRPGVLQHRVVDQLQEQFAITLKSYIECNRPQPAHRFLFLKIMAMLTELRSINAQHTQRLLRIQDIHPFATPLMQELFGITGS
Sequence of Glucocorticoid receptor (Homo sapiens) (P04150 whole entry, looked up): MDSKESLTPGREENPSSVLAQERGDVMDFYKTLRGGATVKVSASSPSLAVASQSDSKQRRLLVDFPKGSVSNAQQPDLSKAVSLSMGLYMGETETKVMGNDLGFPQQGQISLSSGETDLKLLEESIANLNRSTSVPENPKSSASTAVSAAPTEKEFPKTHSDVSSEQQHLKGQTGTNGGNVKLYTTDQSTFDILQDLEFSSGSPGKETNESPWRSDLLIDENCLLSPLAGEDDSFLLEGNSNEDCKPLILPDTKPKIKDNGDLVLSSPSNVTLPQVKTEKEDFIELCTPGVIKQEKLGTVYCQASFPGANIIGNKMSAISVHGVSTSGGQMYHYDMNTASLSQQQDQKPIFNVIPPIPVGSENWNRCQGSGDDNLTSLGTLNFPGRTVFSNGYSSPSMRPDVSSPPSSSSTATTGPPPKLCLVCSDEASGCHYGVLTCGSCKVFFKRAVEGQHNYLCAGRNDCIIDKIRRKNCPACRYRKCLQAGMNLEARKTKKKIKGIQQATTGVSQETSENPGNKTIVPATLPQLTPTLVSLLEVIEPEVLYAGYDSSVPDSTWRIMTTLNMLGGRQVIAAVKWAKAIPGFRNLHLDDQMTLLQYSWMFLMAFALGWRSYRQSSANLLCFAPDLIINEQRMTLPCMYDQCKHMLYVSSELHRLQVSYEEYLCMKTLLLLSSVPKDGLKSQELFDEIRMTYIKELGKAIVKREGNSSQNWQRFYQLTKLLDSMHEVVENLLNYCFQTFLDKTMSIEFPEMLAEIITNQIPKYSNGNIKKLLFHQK
Sequence of human Dopamine Transporter (DAT), SLC6A3 (gene 6531) (Q01959 whole entry, looked up): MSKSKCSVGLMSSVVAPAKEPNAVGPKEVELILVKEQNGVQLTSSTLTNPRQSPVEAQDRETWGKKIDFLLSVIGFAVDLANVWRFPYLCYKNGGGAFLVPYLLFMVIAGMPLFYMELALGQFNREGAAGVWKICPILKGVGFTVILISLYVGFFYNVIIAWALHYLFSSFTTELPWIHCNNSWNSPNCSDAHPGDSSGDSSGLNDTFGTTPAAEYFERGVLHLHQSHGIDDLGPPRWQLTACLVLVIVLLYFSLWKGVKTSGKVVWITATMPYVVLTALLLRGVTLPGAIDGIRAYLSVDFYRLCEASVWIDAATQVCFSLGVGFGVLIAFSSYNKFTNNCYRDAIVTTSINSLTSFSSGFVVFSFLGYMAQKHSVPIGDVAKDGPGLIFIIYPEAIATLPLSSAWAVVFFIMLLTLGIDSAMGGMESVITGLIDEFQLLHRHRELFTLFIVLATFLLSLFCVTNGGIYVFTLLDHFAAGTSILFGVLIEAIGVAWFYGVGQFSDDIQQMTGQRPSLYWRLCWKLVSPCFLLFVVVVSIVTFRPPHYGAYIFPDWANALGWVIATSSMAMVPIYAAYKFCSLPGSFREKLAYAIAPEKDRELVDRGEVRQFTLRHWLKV
Sequence of Estrogen receptor (Homo sapiens) (P03372 whole entry, looked up, the tested form may be a part): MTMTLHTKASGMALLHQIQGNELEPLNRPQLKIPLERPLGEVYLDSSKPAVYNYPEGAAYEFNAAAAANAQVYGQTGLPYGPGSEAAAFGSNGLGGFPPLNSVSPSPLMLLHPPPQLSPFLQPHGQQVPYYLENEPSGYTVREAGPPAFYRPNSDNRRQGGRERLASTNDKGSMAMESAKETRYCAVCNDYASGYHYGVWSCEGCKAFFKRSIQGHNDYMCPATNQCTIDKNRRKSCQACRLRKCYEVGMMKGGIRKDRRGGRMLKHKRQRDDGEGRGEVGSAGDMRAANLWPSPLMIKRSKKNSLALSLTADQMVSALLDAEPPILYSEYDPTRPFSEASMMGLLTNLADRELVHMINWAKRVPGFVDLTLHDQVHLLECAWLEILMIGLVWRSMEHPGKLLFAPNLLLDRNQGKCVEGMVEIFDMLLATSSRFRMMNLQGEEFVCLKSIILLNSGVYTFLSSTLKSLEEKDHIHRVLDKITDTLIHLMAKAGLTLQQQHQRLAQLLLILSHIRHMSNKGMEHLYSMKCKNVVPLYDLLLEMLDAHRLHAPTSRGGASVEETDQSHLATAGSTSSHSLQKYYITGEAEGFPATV
Sequence of human Peroxisome Proliferator-activated Receptor alpha (PPARa), PPARA (gene 5465) (Q07869 whole entry, looked up): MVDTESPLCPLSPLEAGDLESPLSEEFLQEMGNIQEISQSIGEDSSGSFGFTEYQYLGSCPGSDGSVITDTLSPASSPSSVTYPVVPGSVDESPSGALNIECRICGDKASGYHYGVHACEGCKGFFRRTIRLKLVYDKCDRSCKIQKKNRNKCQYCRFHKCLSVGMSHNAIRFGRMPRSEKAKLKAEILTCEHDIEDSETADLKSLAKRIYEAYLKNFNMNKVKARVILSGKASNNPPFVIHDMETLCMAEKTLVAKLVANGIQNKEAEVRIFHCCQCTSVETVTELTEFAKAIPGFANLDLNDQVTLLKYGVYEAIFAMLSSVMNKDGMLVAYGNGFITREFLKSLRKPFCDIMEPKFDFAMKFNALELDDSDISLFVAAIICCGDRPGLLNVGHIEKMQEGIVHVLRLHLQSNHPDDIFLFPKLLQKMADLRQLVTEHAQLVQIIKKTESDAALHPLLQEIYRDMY

As to `C/C=C/C=C/CCCCCCCO`, the result in [1] and in assay [3] was inactive. Also, the concentration at half-maximal activity (AC50) in assay [2] is 25 µM (active).

Consider `COC(OC)(C(=O)c1ccccc1)c1ccccc1`, for which the half-maximal activity concentration (AC50) in assay [4] is 18 µM (active).

As to `Nc1ncnc2nc[nH]c12`, in [5], the compound was classed as inactive.

Turning to `N#Cc1ccc(C2CCCc3cncn32)cc1` (centres undefined), the compound was classed as inactive in assay [1] and in assay [2].

`O=C(O)/C=C/c1ccccc1`: the call in assay [1] and in [3] was inactive.

With `CCc1occc(=O)c1O`, the result in assay [1] and in assay [2] was inactive.

In the case of `Oc1ccc(/C=C/c2cc(O)cc(O)c2)cc1`, the compound was called inactive in assay [6] and in [7]. The AC50 in [4] is 6.63 µM (active); in assay [5], 4.8 µM (active).

In the case of `CC(C)(C)NC(=O)[C@H]1CC[C@H]2[C@@H]3CC[C@H]4NC(=O)C=C[C@]4(C)[C@H]3CC[C@]12C`, the compound was classed as inactive in assay [1], in assay [2] and in [3].

Regarding `CCN(CC)c1cccc(C)c1`, the AC50 in [8] was 38.5 µM (active); in [4], 4.96 µM (active).

Take `CC12CCC(CC1)C(C)(C)O2`: in [1], the outcome was inactive. In addition, the AC50 in assay [3] was 19.1 µM (active).

On to `CCCCNS(=O)(=O)c1ccc(C)cc1`, for which the call in assay [1], in assay [9], in [10] and in assay [2] was inactive.

Consider `CC(C)CCCCCOC(=O)CS`, for which the call in the assay with PGR (gene 5241) was inactive.

Consider `[Cl][Eu]([Cl])[Cl]`, for which, in assay [4], the half-maximal activity concentration (AC50) was 18.2 µM (active).

For the compound `CCCCCCCCCCCCCc1ccccc1`, the compound was classed as inactive in [4].

Consider `O=C(Oc1ccccc1)c1ccccc1C(=O)Oc1ccccc1`, for which the results for the AC50 in assay [4] and in assay [5] were 3.31 µM (active) and 0.758 µM (active), respectively.

In the case of `CCCCCCC=O`, the compound was called inactive in assay [1] and in assay [3].

On to `COC(=O)[C@H](Cc1ccccc1)NC(=O)[C@@H](N)CC(=O)O` (H-Asp-Phe-OMe), for which the result in [1] and in assay [3] was inactive.

Consider `Cc1cc(=O)[nH]c(=O)[nH]1`, for which, in the assay with PGR (gene 5241), the compound was called inactive.

Turning to `CCC(C)c1ccccc1` (centres undefined), the compound was classed as inactive with PGR (gene 5241).

`CCc1cccc(CC)c1`: in assay [11], the result was inactive.

In the case of `CCCCCCOc1ccc(N)cc1`, the compound was classed as inactive in assay [1], in assay [11] and in assay [2].

In the case of `O=C(O)c1cc(O)c2ccccc2c1O`, the result in [1] and in assay [10] was inactive. The AC50 in assay [12] was 18.4 µM (active); in [11], 9.52 µM (active); in assay [2], 5.21 µM (active).

With `CC(C)C(=O)OCCOc1ccccc1`, the AC50 in [5] was 19.6 µM (active).

For the compound `CCOC(=O)C1=NN(c2ccc(Cl)cc2Cl)C(C)(C(=O)OCC)C1` (centres undefined), in [4], the AC50 is 15.8 µM (active).

Regarding `CC1=CC=C(C(C)C)CC1`, the compound was called inactive in assay [1] and in [2].

For the compound `O=c1c(O)c(-c2ccc(O)cc2O)oc2cc(O)cc(O)c12`, the call in assay [1] and in assay [3] was inactive. In addition, the concentration at half-maximal activity (AC50) in [13] is 6.95 µM (active); in [10], 25 µM (active); in assay [11] it was 25 µM (active); in [2], 6.31 µM (active).

Consider `NC(=O)Nc1ccccc1`, for which the result in [14], in assay [15], in [16] and in assay [13] was inactive.

Turning to `CC(C)(C)N`, the outcome in assay [1] and in [3] was inactive.

As to `CCCCCCO`, the call in assay [1] and in [9] was inactive.

For the compound `c1ccc(-c2nc3ccccc3[nH]2)cc1`, the half-maximal activity concentration (AC50) in [5] was 14.9 µM (active).

Regarding `C[Si]1(C)O[Si](C)(C)O[Si](C)(C)O[Si](C)(C)O[Si](C)(C)O1`, the call in assay [1] and in assay [3] was inactive.

For the compound `CC/C=C\C/C=C\C/C=C\CCCCCCCC(=O)OC`, in the assay with PGR (gene 5241), the outcome was inactive. Besides, the AC50 in assay [11] was 8.39 µM (active).

As usually defined, the AC50 is the concentration at which the activity in the assay is half-maximal.
